According to the supplement of paper PMC6555819:

How the values were obtained:
Experiment in all cases: PBM binding z-score (relative to random genomic background probes); higher = stronger binding; sequences stand for … in GC…GCGATTGACAGCGTAGAATGAAGG
[1] = tested on: FXR:RXRa (NR concentration 270 nM, RXRa partner concentration 90 nM)
How it was run: (§1)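 Random background probes are the reference for binding z-scores. These scores derive from regression-normalized fluorescence on custom Agilent 4×180K protein-binding microarrays incubated 1 h with ligand-free nuclear receptor dimers. Binding was detected with antibodies against each partner (one per run).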

[2] = tested on: LXRa:RXRa (NR concentration 270 nM, RXRa partner concentration 90 nM)
How it was run: as §1

[3] = tested on: LXRa homodimer (NR concentration 270 nM)
How it was run: as §1

[4] = tested on: LXRb:RXRa (NR concentration 270 nM, RXRa partner concentration 90 nM)
How it was run: as §1

[5] = tested on: LXRb homodimer (NR concentration 270 nM)
How it was run: as §1

[6] = tested on: PPARa:RXRa (NR concentration 270 nM, RXRa partner concentration 90 nM)
How it was run: as §1

[7] = tested on: PPARg:RXRa (NR concentration 180 nM, RXRa partner concentration 90 nM)
How it was run: as §1

[8] = tested on: PPARg:RXRa 270nM:90nM, anti-RXR (NR concentration 270 nM, RXRa partner concentration 90 nM)
How it was run: as §1

[9] = tested on: PPARg:RXRa 30nM:10nM, anti-RXR (NR concentration 30 nM, RXRa partner concentration 10 nM)
How it was run: as §1

[10] = tested on: PPARg:RXRa 90nM:30nM, anti-RXR (NR concentration 90 nM, RXRa partner concentration 30 nM)
How it was run: as §1

| Sequence | PBM binding z-score [1] | PBM binding z-score [2] | PBM binding z-score [3] | PBM binding z-score [4] | PBM binding z-score [5] | PBM binding z-score [6] | PBM binding z-score [7] | PBM binding z-score [8] | PBM binding z-score [9] | PBM binding z-score [10] |
| --- | --- | --- | --- | --- | --- | --- | --- | --- | --- | --- |
| GATACAGGGTCAGCTAGGGGCCAGAGTATGGAAA | 5.14 | 2.64 | -0.494 | 2.7 | -0.084 | 4.79 | 3.88 | 3.46 | 0.617 | 1.94 |
| ATCTCTAGGTAATAAGTTCAGTGAAAGAGAGGAC | 0.945 | 1.09 | 0.832 | 0.701 | 1.15 | 1.51 | 1.69 | 2.39 | 1.36 | 2.07 |
| CCTCGGAGGACAGAAGGTCAGTGCTGTCCGCTTT | 1.08 | 1.1 | -0.0896 | 0.672 | -0.597 | 1.49 | -0.509 | 0.452 | -0.825 | -0.242 |
| AGAACGAGGGCAATGAGTTGATAGCACGGGTGGC | 0.227 | 0.258 | -0.336 | -0.187 | -0.464 | 1.14 | 1.4 | 0.948 | 0.0396 | 0.43 |
| GCAGACAGGTGAAACGCAGGTAACTTAGGGTGGC | 0.0644 | -0.18 | -0.522 | -0.226 | -1.05 | 0.666 | 0.771 | 0.226 | -0.508 | -0.022 |
| CTCGAAAGGTCGGTTGAGGTGAATATACGGATAA | 2.5 | 2.04 | 0.0954 | 1.76 | 0.0541 | 3.15 | 0.944 | 1.6 | 0.365 | 1.15 |
| AGAATGAGGTTACCAAAGATCAGGGTAACGCTTG | 2.45 | 6.27 | -0.1 | 3.22 | -0.278 | 3.65 | 2.8 | 3.14 | 1.16 | 2.54 |
| CCTCGGAGGACAAGAGGAGGTCAGAGCTGCCAGA | 0.831 | 1.16 | 0.18 | 0.759 | -0.815 | 1.62 | 0.27 | -0.135 | -0.865 | -0.28 |
| GCTGCTAGGTCAACTGATGGTCAGCTATAGCTCG | 4.54 | 3.25 | 0.314 | 2.01 | 0.25 | 3.81 | 2.88 | 3.13 | 0.633 | 2.16 |
| GCGACTGGGGCAAAGCAGGTTACCAGAAGGTTGG | 0.766 | 0.129 | -0.462 | 0.0356 | -1.38 | 1.3 | 1.17 | 1.42 | -0.461 | 0.594 |
| GCATATAGGTAATACAAGGTGAAAGTCCGATTGT | 2.2 | 2.59 | 0.161 | 0.649 | -0.271 | 1.68 | 1.37 | 1.36 | 0.636 | 0.931 |
| CATACAGAGTCAGCTAGGCCAGAGTAGGGACGGC | -0.451 | -0.383 | -0.608 | -0.891 | -0.106 | -0.478 | 0.472 | -0.324 | -0.369 | -0.479 |
| ATCTCTAGCTAAGACTCAGTTCAGTGAAGAACGC | 0.167 | 0.272 | 0.317 | -0.057 | 0.629 | -0.233 | -0.0864 | -0.493 | -0.13 | -0.144 |
| AATACAGGGTCATCGTAGGCCAAAGTACGCACAG | 7.45 | 6.92 | 3.34 | 5.36 | 1.6 | 6.04 | 6.83 | 5.96 | 2.67 | 4.78 |
| CCAGACAGGTGAAAGGTAACTTAGTCTGGTACGC | 0.545 | 0.539 | -0.368 | 0.935 | -0.486 | 3.31 | 5.21 | 5.6 | 3.58 | 5.77 |
| TCATATAGGTAAAAGGTGAAAGTTGGTGTGGTAA | 2.15 | 2.33 | 0.407 | 2.44 | 0.326 | 5.33 | 9.26 | 8.44 | 8.7 | 8.75 |
| CCTCCGAGGACAACAGGAGGTCAGAGCTGCCAGA | 1.35 | 2.3 | 2.21 | 1.51 | -0.302 | 2.02 | 0.575 | 0.211 | -0.642 | -0.107 |
| CCGCGTAGGTTATGGGGCATTCAGGCAACGGTGA | 0.332 | 0.33 | -0.277 | 0.756 | -0.566 | 1.43 | 0.613 | 1.17 | -0.391 | 0.458 |
| TCTTGTCGATCAGCAGGTTAAGAAAGCTGGCCAA | 0.435 | 0.635 | -0.135 | 0.381 | 0.00876 | 0.714 | -0.663 | 1.47 | 2.63 | 1.91 |
| GGAACGAGGGTAAGTTGATAGCAGAGTTTGATGG | -0.0165 | -0.0993 | -0.232 | -0.276 | -0.358 | 0.189 | 0.422 | 0.00426 | -0.0948 | -0.0902 |
| GATACAGGGTCAGGGCCAGAGTACGCGTATTGAT | 4.33 | 2.61 | -0.233 | 2.53 | -0.183 | 4.46 | 3.86 | 3.63 | 0.972 | 2.36 |
| AGAACGAGGGCACGCTGAGTAGATAGCAGAGTAG | 0.37 | 0.529 | -0.626 | 0.201 | -0.892 | 2.15 | 2.28 | 1.87 | 0.547 | 1.18 |
| CCTGCAAGGTCATGGTCAGCTAATCTACAGTATG | 6.95 | 5.02 | 0.64 | 4.16 | 0.00573 | 5.68 | 4.66 | 5.14 | 2.07 | 3.51 |
